# Yp Topo-I inh = Yersinia pestis topoisomerase I inhibitors, primary screen, biochemical, cleavage product accumulation, plate reader, single point. DNA topoisomerase I (Yersinia pestis CO92). Y. pestis Topo-I cleavage product accumulation. activity, % at 10 µM. 360,000 compounds, 0.064% hits; in the data active = activity above about 50%, passing the limit was not always enough
# Mtb FBA inh = Mtb FBA enzyme inhibitors, primary screen, biochemical, fluorescence, strain H37Rv; Fructose-bisphosphate aldolase (Mycobacterium tuberculosis (strain ATCC 25618 / H37Rv)), …; purified M. tuberculosis FBA, fluorescence read-out; inhibition, % at 1 µM; 360,000 compounds, 2.3% hits; AID 588726, 2011
# TcdB inh = TcdB glycohydrolase inhibitors, primary screen, biochemical, single point, plate reader; Toxin B (Clostridioides difficile), P18177; TcdB glycohydrolase enzymatic assay; inhibition, % at 9.99 µM; 350,000 compounds, 0.24% hits; AID 652162, 2013; in the data active = inhibition above about 10%
# GDH-TPI counter-1 = GDH-TPI coupling enzyme inhibitors, primary screen, artefact control for M. tuberculosis FBA inhibitor project, biochemical, absorbance, full deck | inhibition, % at 4.8 µM | 360,000 compounds, 1.2% hits | GDH-TPI coupled enzyme counterscreen, NADH absorbance | AID 588335, 2011; in the data active = inhibition above about 30%
# PrPC TRFRET = inhibitors of human cell surface prion protein PrPC, primary screen, cell-based, TR-FRET. Major prion protein (Homo sapiens), P04156. TR-FRET read-out. inhibition, % at 13.8 µM. 370,000 compounds, 0.43% hits. AID 720596, 2013; in the data active = inhibition above about 24%
# Mtb FBA confirm = M. tuberculosis aldolase blockers, biochemical, fluorescence, strain H37Rv, confirmation; shares compounds with Mtb FBA inh; purified M. tuberculosis FBA, fluorescence read-out; inhibition, % at 1 µM; 5,600 compounds, 78% hits; AID 651616, 2012
# GDH-TPI counter-2 = GDH-TPI coupling enzyme inhibitors, artefact control for M. tuberculosis FBA inhibitor project, biochemical, fluorescence, high throughput | shares compounds with Mtb FBA inh | GDH-TPI coupled enzyme counterscreen | inhibition, % at 1 µM | 5,600 compounds, 81% hits; in the data active = inhibition above about 10%
# Numbers stand for hits; n = inactive; x = no result given; + = active, no number. Hits are enriched below; roughly 3.2% of the tested compounds scored in any of these assays. Cut-off read from the data, not from the text of the source, unless noted: active = inhibition above about 27%; inactive = the rest.
SMILES,Yp Topo-I inh,Mtb FBA inh,TcdB inh,GDH-TPI counter-1,PrPC TRFRET,Mtb FBA confirm,GDH-TPI counter-2
O=C(O)c1ccc(N/N=C/c2cccc(C(F)(F)F)c2)cc1,n,n,n,n,n,x,x
CCCCC(=O)Nc1ccc2c(c1)nc1n2CCN(CCOC)C1,n,51,n,n,n,n,12
CCC(=O)Nc1c(S(=O)(=O)c2ccc(C)cc2)c2nc3ccccc3nc2n1C(C)c1ccccc1 (configuration not stated),n,57.7,n,n,n,49.6,29.9
O=C(O)C[C@H]1C[C@H]2c3cc(NC(=O)NC4CCCCC4)ccc3O[C@H]2[C@@H](CO)O1,x,x,n,x,x,x,x
COc1cccc(C(=O)N2CCN(c3ccc(N4CCOCC4)nn3)CC2)c1,n,29,n,n,n,n,n
O=C(CCC(=O)Nc1ccc(F)cc1)N/N=C/c1ccc(O)cc1O,n,n,n,n,n,x,x
CCCCn1c(-c2cccnc2)nc2cc3[nH]c(=O)c(C(C)C)nc3cc21,n,64,n,31,n,+,170
C[C@@H]1CCCCO[C@@H](CN(C)Cc2ccc(C(=O)O)cc2)[C@H](C)CN([C@@H](C)CO)C(=O)c2cc(NC(=O)CCCN(C)C)ccc2O1,x,x,n,x,x,x,x
O=C(C[C@H]1CC[C@H]2[C@@H](COC[C@@H](O)CN2Cc2cccc(Cl)c2)O1)NCc1cccc(F)c1,x,x,n,x,x,x,x
CN(C)CC(=O)N1[C@H](CO)[C@@H](c2ccccc2-c2ccccc2F)[C@@H]1C#N,x,x,n,x,x,x,x
Cc1cccc(-n2c(SCC(=O)Nc3nnc(C)s3)nnc2-c2ccoc2C)c1,n,46.1,x,n,n,38.1,31.3
CCOc1ccc(Nc2oc(-c3cccs3)nc2C#N)cc1,n,n,x,n,n,x,x
Cc1cc(SCCC(=O)O)nc2ccccc12,n,n,x,n,n,x,x
Cc1ccc2nc3c(cc(C(N)=S)c(=N)n3CCCOC(C)C)c(=O)n2c1,n,48,n,n,n,84,66
Nc1ccc2nc(-c3cccnc3)[nH]c2c1,n,n,x,n,n,x,x
CCN(CC)CCN(Cc1cc2cc3c(cc2[nH]c1=O)OCO3)C(=S)NCc1ccco1,n,35,n,n,n,n,n
CCOC(=O)Cn1c(-c2ccc(Cl)nc2)nc2ccccc21,n,43,x,n,n,122,106
CO[C@H]1CN(C)C(=O)c2cc(NS(=O)(=O)c3ccc(C)cc3)ccc2OC[C@H](C)N(C)C[C@@H]1C,x,x,n,x,x,x,x
CC(OC(=O)c1ccccc1NCCO)C(=O)NCC(=O)Nc1ccc(F)c(F)c1F (configuration not stated),n,91,n,n,n,128,97
CC(C)NC(=O)N(C)C[C@H]1OCCCC[C@@H](C)Oc2ccc(NS(C)(=O)=O)cc2C(=O)N([C@@H](C)CO)C[C@@H]1C,x,x,n,x,x,x,x
CC(=O)Nc1ccc(-c2cc(C(=O)O)c3ccc(C)cc3n2)cc1,n,47,n,n,n,n,n
C[C@@H]1CCCCO[C@H](CN(C)Cc2ccc(C(=O)O)cc2)[C@@H](C)CN([C@H](C)CO)C(=O)c2cc(NC(=O)Nc3ccc(C(F)(F)F)cc3)ccc2O1,x,x,n,x,x,x,x
C[C@H](CO)N1C[C@H](C)[C@H](CN(C)CC2CCCCC2)Oc2c(NC(=O)Nc3ccc4c(c3)OCO4)cccc2C1=O,x,x,n,x,x,x,x
Cc1noc(C)c1S(=O)(=O)Nc1ccc2c(c1)C(=O)N([C@H](C)CO)C[C@@H](C)[C@@H](CN(C)Cc1ccncc1)O2,x,x,n,x,x,x,x
CO[C@H]1CN(C)C(=O)c2ccc(NC(=O)Cc3ccccc3)cc2OC[C@@H](C)NC[C@H]1C,x,x,n,x,x,x,x
SMILES,Yp Topo-I inh,Mtb FBA inh,TcdB inh,GDH-TPI counter-1,PrPC TRFRET,Mtb FBA confirm,GDH-TPI counter-2
Cc1cc(OCC(=O)N2CCOCC2)cc2oc(=O)c3ccccc3c12,n,54,x,n,n,70,45
Cc1cc(Oc2ccc(C(F)(F)F)cc2[N+](=O)[O-])c2c3c(c(=O)oc2c1)CCCC3,n,n,n,n,n,x,x
C=CCNC(=O)c1ccc2nc(-c3ccccc3)c(-c3ccccc3)nc2c1,n,32,x,n,n,+,175
Cc1nn(-c2ccccc2)c2nc(Cl)c(C(=O)O)cc12,n,31,n,n,n,+,+
C[C@H](CO)N1C[C@H](C)[C@H](CN(C)Cc2ccc(C(F)(F)F)cc2)Oc2c(cccc2N(C)C)C1=O,x,x,n,x,x,x,x
CN(C)c1ccccc1C(=O)c1ccccc1N(C)C,n,n,x,n,n,x,x
C=C(C)CN(CC)C(=O)CN1C(=O)NC2(CCc3ccccc32)C1=O (configuration not stated),n,n,n,n,n,x,x
C[C@H](O)C#Cc1cnc2c(c1)C(=O)N([C@H](C)CO)C[C@H](C)[C@H](CN(C)C(=O)c1ccccc1F)O2,x,x,n,x,x,x,x
CC(=O)Nc1cc(-c2cccc(F)c2)cn2c(-c3ccc(S(C)(=O)=O)cc3)cnc12,n,71,n,n,n,+,+
CCOCc1c(C(=O)Nc2cc(OCC)c(N3CCOCC3)cc2OCC)oc2ccccc12,n,n,n,n,n,x,x
c1ccc2c(c1)nc(N1CCOCC1)c1c3ccccc3[nH]c21,n,31,n,n,n,62,63
COc1cccc(NC(=O)N(C)C[C@H]2Oc3cc(/C=C/c4ccccc4)ccc3S(=O)(=O)N([C@@H](C)CO)C[C@@H]2C)c1,x,x,n,x,x,x,x
CCCC(=O)Nc1ccc2c(c1)OC[C@@H](C)N(CC1CCOCC1)C[C@@H](C)[C@H](OC)CN(C)C2=O,x,x,n,x,x,x,x
COC(=O)[C@@H]1[C@@H](CO)[C@@H]2Cn3c(ccc(-c4ccccc4)c3=O)[C@@H]2N1C(=O)CC1CC1,x,x,n,x,x,x,x
C[C@H]1COc2c(N3CCN(C)CC3)c(F)cc3c(=O)c(C(=O)O)cn1c23,n,55,n,n,n,+,162
O=C(Cc1ccccc1)Nc1ccc(-c2nnc(-c3ccco3)o2)cc1,n,51,x,n,n,+,151
CN1C(=O)c2ccccc2N(C)C1c1ccc(F)cc1 (configuration not stated),n,54,n,n,n,40,35
COc1ccc(-c2c3c(=O)n(C)c(=O)n(C)c3cn2-c2ccc(O)cc2)cc1,n,45,n,n,n,+,189
C[C@@H]1CCCCO[C@@H](CN(C)S(=O)(=O)c2cccs2)[C@@H](C)CN([C@H](C)CO)C(=O)c2cc(NC(=O)C3CCCCC3)ccc2O1,x,x,n,x,x,x,x
CCN(CC)C(=O)[C@H]1C[C@H](CC(=O)NCCc2ccccn2)C(=O)N2CCc3c([nH]c4cc(-c5ccco5)ccc34)[C@]12C,n,40.3,n,n,n,51.7,43.9
COc1cc(C)cc2oc(=O)c(CC(=O)N3CCN(C(=O)C4COc5ccccc5O4)CC3)c(C)c12 (configuration not stated),n,103.9,n,n,n,64.3,54.2
O=C(NN=Cc1ccc(F)cc1)c1ccccc1NS(=O)(=O)c1cccs1,n,n,n,n,n,x,x
COC(CNC(=O)c1cccc(-n2c(=S)[nH]c3cc(Cl)ccc3c2=O)c1)OC,n,68.0,n,n,n,+,159.1
COc1cc(C(=O)NCCNc2nc3cc(C)ccc3cc2C#N)cc(OC)c1OC,n,n,n,n,n,x,x
